Results filed as inconclusive are left out. Where a call stands in place of a potency, no number is given. Calls of active or inactive are those of the source. Calls follow the shape of the dose curve; as a rule, active = well fitted activation curve with a large enough effect; inconclusive = small, poorly fitted or top-dose-only effect; inactive = no such curve, though single readings can be large or run the other way.
Potency is read from the fitted curve at half-maximal effect.

A short description of this experiment: qHTS assay for re-activators of p53 using a Luc reporter: Hit Validation with no p53 Expressed. Conditions: p53-null cells, luciferase reporter counter-screen; series mostly up to 46.1 µM. In outline: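 Counter-screen of primary hits in a cell line not transfected with p53, in Opti-MEM with 10% FBS; compounds at several concentrations (10 mM stock, 1:5; top 46.1 µM in well), 24 h at 37 deg C, 5% CO2. Luminescence read after 10 min with Amplite reagent.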
As to `Cc1ccnc(NC(=O)c2sc3cc(Cl)ccc3c2Cl)c1`, the Potency entry is “inactive”.

For `CC(Cc1ccccc1)NC(=O)c1ccc([N+](=O)[O-])cc1` (centres undefined), the Potency result is “inactive”.

Regarding `CC(C)c1ccc(OCC(=O)NC(C)c2ccccc2)cc1` (centres undefined), the Potency entry was “inactive”.

Turning to `Cc1noc(C)c1COc1ccc(C(=O)NCCOc2ccccc2)cc1`, the Potency entry is “inactive”.

`O=C(Nc1nnc(-c2cccs2)o1)c1cccc(Oc2ccccc2)c1`: the Potency result is “inactive”.

In the case of `C=CCNc1nc(-c2cc3ccccc3o2)cs1`, the Potency entry was “inactive”.

As for `Cc1cc2[nH]c3ccccc3c2c(C)n1`, the Potency result was “inactive”.

Turning to `CC12CN(C(=O)c3cccc([N+](=O)[O-])c3)C3(C#N)CC1CCC23C` (centres undefined), the Potency result is “inactive”.

Regarding `COc1cc(NC(=O)CN2CCCCC2)c(C)cc1[N+](=O)[O-]`, the Potency result was “inactive”.

For the compound `CCCCCc1nnc(NC(=O)C2CCCO2)s1` (centres undefined), the Potency result was “inactive”.

Regarding `CC1(C)NC(=O)N(CC(=O)N2CCN(S(=O)(=O)c3ccccc3C(F)(F)F)CC2)C1=O`, the Potency entry is “inactive”.

Turning to `CCc1ccc(C(=O)Nc2nc3ccccc3[nH]2)cc1`, the Potency entry was “inactive”.

`Cc1cc([N+](=O)[O-])ccc1NC(=O)/C=C/c1cccs1`: the Potency entry is “inactive”.

Turning to `O=C(CC1NC2CCCCC2NC1=O)Nc1ccc2c(c1)OCO2` (centres undefined), the Potency entry was “inactive”.

`CCOc1ccc(N2C(=O)c3ccccc3NC2(C)CC)cc1` (centres undefined): the Potency result is “inactive”.

Turning to `COc1ccc2nc(SCc3ccccc3)nc(C)c2c1`, the Potency result was “inactive”.

With `Cc1cc(C(=O)COC(=O)c2cccc(O)c2)c(C)n1C1CC1`, the Potency entry was “inactive”.

Take `Cc1nn(-c2ccccc2)c(N)c1Sc1ccc([N+](=O)[O-])cc1`: the Potency entry is “inactive”.

`Cc1ccnc(NC(=O)/C=C/c2cccs2)c1`: the Potency entry was “inactive”.

As for `FC(F)(F)c1nnc2c(Sc3ccccn3)nc3ccccc3n12`, the Potency result was “inactive”.

For the compound `O=C(NCc1ccc(-c2nc3ccccc3s2)cc1)c1cc2ccccc2o1`, the Potency result was “inactive”.

`Cc1cccc(NC(=O)c2cnc3ccccn3c2=O)c1`: the Potency entry is “inactive”.

Turning to `CNC(=S)N/N=C/c1cc(Br)cc(Br)c1O`, the Potency result was “inactive”.

Take `Cn1c(=N)n(CC(=O)c2ccc(Cl)c(Cl)c2)c2ccccc21`: the Potency entry was “inactive”.

Regarding `Cc1ccc(N2C(=O)c3ccccc3C2C(=O)c2cc(C)ccc2O)cc1` (centres undefined), the Potency result was “inactive”.

With `C=C[C@@H]1c2cc(C)ccc2N(S(=O)(=O)c2ccc(C)cc2)[C@H](c2ccccc2C(F)(F)F)C1(C#N)C#N`, the Potency entry was “inactive”.

Take `O=C(Nc1nnc(-c2ccccc2F)s1)C1CCN(S(=O)(=O)c2ccc(Cl)cc2)CC1`: the Potency entry is “inactive”.

As for `CS(=O)(=O)c1ccc2nc(NC(=O)CCNC(=O)c3ccccc3Cl)sc2c1`, the Potency entry is “inactive”.

On to `CCCCC(=O)Nc1cccc(NC(=S)NC(=O)Cc2ccccc2)c1`, for which the Potency result is “inactive”.

As to `CC(=O)c1ccc(NC(=O)CCc2nnc3ccc(NCc4ccco4)nn23)cc1`, the Potency entry is “inactive”.

With `COc1ccc(C(C)(C)C)cc1NC(=O)Nc1ccc2c(c1)OCO2`, the Potency result was “inactive”.

As to `COCCn1c(C)cc(C(=O)CSc2nc3ccccc3s2)c1C`, the Potency result was “inactive”.

In the case of `O=C(NNC(=O)c1ccc(Cl)cc1Cl)c1ccncc1`, the Potency result is “inactive”.

As for `NNc1nc(-c2ccccc2)nc2sc3c(c12)CCCC3`, the Potency result is “inactive”.

Turning to `CC(C)c1ccc(NC(=O)c2snc3ccc(Cl)cc23)cc1`, the Potency was 1.03 µM (active).

As to `Cc1ccc2nc(NC(=O)c3ccc(Cl)s3)sc2c1`, the Potency result was “inactive”.

On to `O=C(Nc1ccc(COc2ccccc2)cc1)c1cccc([N+](=O)[O-])c1`, for which the Potency entry is “inactive”.

Regarding `c1cnc2c(OCc3nc4ccccc4[nH]3)cccc2c1`, the Potency result is “inactive”.

Consider `Clc1ccc(OCc2nc(-c3ccncc3)no2)c(Cl)c1`, for which the Potency entry is “inactive”.

The record behind these values is PubChem BioAssay AID624331 (National Center for Advancing Translational Sciences (NCATS), 2012).
